This note sets out measurements from PubChem BioAssay.

Sequence of Concanavalin-A (Canavalia ensiformis) (P02866 whole entry, looked up): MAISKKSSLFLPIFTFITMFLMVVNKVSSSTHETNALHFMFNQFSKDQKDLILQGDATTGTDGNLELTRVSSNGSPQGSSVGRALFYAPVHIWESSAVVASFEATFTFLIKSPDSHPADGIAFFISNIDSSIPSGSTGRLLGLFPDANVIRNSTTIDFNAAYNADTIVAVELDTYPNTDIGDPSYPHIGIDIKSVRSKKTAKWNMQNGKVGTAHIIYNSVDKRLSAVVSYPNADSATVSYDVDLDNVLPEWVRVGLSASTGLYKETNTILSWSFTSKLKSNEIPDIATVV

One test addresses Concanavalin-A (Canavalia ensiformis) (UniProt P02866). Briefly: compounds binding concanavalin A lectin – biochemical, small-molecule microarray, Alexa647 label, 635 nm, artefact control for SMM control protein annotation, primary screen (AID 1127).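 Note: z combines 667 nm emission intensity with signal-to-noise across three replicate slides.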 The conditions noted are these: ConA-A647 binding fluorescence, higher = more signal.
`COC(=O)[C@@]1(Cc2ccccc2)[C@H]2c3cc(C(=O)N(C)C)n(CCF)c3C[C@H]2CN1C(=O)c1ccccc1`: the composite z-score came to 0.517. As to `COc1ccc(NN2C(C(O)c3ccc(F)cc3)C=CC3C(=O)N(C4CCCCC4)C(=O)C32)cc1` (stereo not drawn), the composite z-score was determined as 1.13. Regarding `COC(=O)[C@@]1(Cc2ccc(F)cc2)[C@H]2c3cc(C(=O)N(C)C)n(Cc4ccsc4Br)c3C[C@H]2CN1C(=O)c1ccccc1`, the composite z-score amounted to 1.13. As for `COc1ccc(NN2C(C(O)c3ccccc3)C=CC3C(=O)N(C4CCCCC4)C(=O)C32)cc1` (stereo not drawn), the composite z-score was 1.12. On the same count and under the same terms, the value for `C=CC[C@H](OC(=O)Nc1ccc(SC)cc1)c1ccc(O)c(F)c1` was -0.873; that for `CO[C@H]1O[C@H](CO)[C@@H](OC(=O)CCc2ccccc2)[C@@H]2OC(=O)[C@@H](Cc3ccc4ccccc4c3)C/C=C/C[C@H](Cc3ccc4ccccc4c3)C(=O)O[C@@H]12` was 0.208. Still for that read-out and setting: in the case of `COC(=O)[C@H](Cc1ccccc1)N1CC(C)(OC)O[C@@H](Cc2ccccc2)[C@H]1/C=C/C1CC1` (stereo partly drawn) it was 0.371; in that of `C[C@H]1C2[C@H](Cc3ccccc3)NC(=O)[C@]23C(=O)N[C@@H](Cc2ccccc2)C(=O)N2CCC[C@H]2C(=O)NC/C=C/CC/C=C/C3[C@@H]2O[C@]12C` (stereo partly drawn), 0.236; in that of `C=C(C(=O)CC[C@@H](OC(=O)c1ccccc1-c1ccccc1C(=O)O)c1cccc(OCCO)c1)C(C)C`, -0.539. Compound `C=C(CCCC)C(=O)CC[C@H](OC(=O)c1ccccc1-c1ccccc1C(=O)O)c1cccc(OCCO)c1` displayed a composite z-score of -1.14. Same read-out and setting: the value for `C=C(CCCC)/C(=C/C[C@@H](OC(C)=O)c1cccc(OCCO)c1)c1cc(C(=O)OC)ccc1OC` was -0.656; that for `CCCCCN1CC=CC23O[C@@H]4/C=C\CCCOC(=O)C4[C@H]2C(=O)N(CCO)[C@@H]3C1=O` (stereo partly drawn) was 0.433; that for `O=C1NC(=O)C2C1C=CC(C(O)C1CCCCC1)N2Nc1ccccn1` (stereo not drawn) was 0.898. In the case of `COC(=O)C1(CC(C)C)C=C2C(=C(C)C(=O)C2C)CN1` (stereo not drawn), the composite z-score is -0.667. On the same count and under the same terms, in the case of `Cc1ccc(N2C(=O)c3ccccc3[C@@H](C(=O)NCCN3CCOCC3)[C@@H]2c2ccc(CO)cc2)nc1` it was -0.469; in that of `COCCOC(=O)N1C(=O)[C@@]2(c3cc(C#CCNC(N)=O)ccc31)[C@H](c1ccc(O)cc1)N1[C@H](c3ccccc3)[C@H](c3ccccc3)OC(=O)[C@H]1[C@@H]2C(=O)N1CCc2cc(OC)c(OC)cc2C1`, 0.764. The same measure, in the same setting: the value for `O=C(NC1CC1)[C@@H]1c2ccccc2C(=O)N(C2CCCCC2)[C@H]1c1ccc(CO)cc1` was 0.332; that for `COc1ccc([Si](C)(C)[C@@H]2[C@@H](CC(=O)N(CCO)Cc3ccccc3)O[C@]3(C(=O)N(Cc4cccc(I)c4)c4ccccc43)[C@H]2C)cc1` was 0.779.

Tested on in another test: not listed separately
The test can be described thus: compounds binding Alexa647 anti-His antibody – biochemical, small-molecule microarray, 635 nm fluorescence, artefact control for SMM control protein annotation, primary screen (AID 1128).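 Note: score merges feature fluorescence with signal-to-noise for each printed compound spot.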 The conditions noted are these: higher = more signal.
With `O=C(O)C1=CC[C@H]2C(=O)N(c3ccccc3)C(=O)[C@@H]12`, the composite z-score was 0.39. In the case of `CCc1cccc(NC(=O)O[C@H]2[C@H](OC(=O)Nc3ccccc3-c3ccccc3)[C@H](OC(=O)Nc3ccccc3-c3ccccc3)[C@@H](OC)O[C@@H]2CO)c1`, the composite z-score was determined as 0.979.

In the case of `C=C(COC)/C(=C/C[C@@H](OC(C)=O)c1cccc(OCCO)c1)c1cnc2ccccc2c1`, the composite z-score amounted to 0.309. Same read-out and setting: the value for `Cc1ccc(S[C@]2(C(=O)NCc3ccccc3)CC(=O)N(Cc3ccccc3C(F)(F)F)[C@@H]2c2ccc(CO)cc2I)cc1` was 1.53; that for `COCCOC(=O)N1C(=O)[C@@]2(c3cc(C#CC4(O)CCCCCC4)ccc31)[C@H](C(N)=O)[C@H]1C(=O)O[C@H](c3ccccc3)[C@H](c3ccccc3)N1[C@@H]2c1ccc(OCCO)cc1` was 2.19.

Turning to `COc1c(C)cc(-c2cc3c(c(CCc4ccccc4)n2)[Si](C(C)C)(C(C)C)O[C@H]3c2ccccc2)cc1C`, the composite z-score is -0.439. Same read-out and setting: in the case of `COC(=O)[C@@]1(Cc2ccc(F)cc2)[C@H]2c3cc(C(=O)N(C)C)n(Cc4cccc5ccccc45)c3C[C@H]2CN1C(=O)c1ccccc1` it was 0.497; in that of `CC(C)C[C@@H]1NC(=O)[C@@H]2C[C@H](C(=O)NCCCCCNC(=O)CS)[C@H](c3ccc(O)cc3)N2C1=O`, 2.52. The same measure, in the same setting: in the case of `C=C[C@@H](CO)NS(=O)(=O)c1ccc(Br)cc1` it was -0.371; in that of `COC(=O)[C@@]1(Cc2ccc(F)cc2)[C@H]2c3cc(C(=O)N(C)C)n(CCF)c3C[C@H]2CN1C(=O)c1ccccc1`, 1.67. Regarding `COC(=O)[C@@]1(Cc2ccccc2)[C@H]2c3cc(C(=O)N(C)C)n(Cc4nc5ccccc5[nH]4)c3C[C@H]2CN1C(=O)c1ccccc1`, the composite z-score worked out at 1.85.

Compound `C=C(C(=O)CC[C@@H](OC(=O)c1ccccc1-c1ccccc1C(=O)O)c1ccc(OCCO)cc1)C(C)C` came in with a composite z-score of 1.19.

With `COCCOC(=O)N1C(=O)[C@@]2(c3cc(C#CCCO)ccc31)[C@H](C(=O)N1CCN(c3ncccn3)CC1)[C@H]1C(=O)O[C@H](c3ccccc3)[C@H](c3ccccc3)N1[C@@H]2c1ccc(OCCO)cc1`, the composite z-score was 1.12.

As to `O=C1OC[C@@H](c2ccccc2)n2cc(/C=C/c3ccccc3)cc21`, the composite z-score stood at 0.353. Take `CCOC(=O)C[C@H]1[C@H](OC(=O)c2cc3ccccc3oc2=O)[C@@H](NC(=O)Cc2ccc(OC)cc2)c2cc(OCCCO)ccc2N1C(=O)Cc1ccc(OC)cc1`: the composite z-score is -0.279. On the same count and under the same terms, the value for `C=CCN1C(=O)[C@@]2(O[C@@H](CCO)[C@H]([Si](C)(C)c3ccc(OC)cc3)[C@H]2C)c2cc(N3CCCCC3=O)ccc21` was 2.63; that for `COc1ccc(CCNC(=O)[C@@]2(C)c3ccccc3C(=O)N(Cc3ccc(OC(F)(F)F)cc3)[C@H]2c2ccc(CO)cc2)cc1` was -0.0781; that for `COC(=O)[C@@]1(Cc2ccccc2)[C@H]2c3cc(C(=O)N(C)C)n(CCF)c3C[C@H]2CN1C(=O)c1ccccc1` was 2.32. In turn, `COc1ccc(NN2C(C(O)c3ccc(F)cc3)C=CC3C(=O)N(C4CCCCC4)C(=O)C32)cc1` (stereo not drawn) displayed a composite z-score of 0.683. With `COC(=O)[C@@]1(Cc2ccc(F)cc2)[C@H]2c3cc(C(=O)N(C)C)n(Cc4ccsc4Br)c3C[C@H]2CN1C(=O)c1ccccc1`, the composite z-score came to 0.77.

`COc1ccc(NN2C(C(O)c3ccccc3)C=CC3C(=O)N(C4CCCCC4)C(=O)C32)cc1` (stereo not drawn) displayed a composite z-score of 0.864. Still for that read-out and setting: in the case of `C=CC[C@H](OC(=O)Nc1ccc(SC)cc1)c1ccc(O)c(F)c1` it was 0.434.

`CO[C@H]1O[C@H](CO)[C@@H](OC(=O)CCc2ccccc2)[C@@H]2OC(=O)[C@@H](Cc3ccc4ccccc4c3)C/C=C/C[C@H](Cc3ccc4ccccc4c3)C(=O)O[C@@H]12` came in with a composite z-score of 0.0781. For the compound `COC(=O)[C@H](Cc1ccccc1)N1CC(C)(OC)O[C@@H](Cc2ccccc2)[C@H]1/C=C/C1CC1` (stereo partly drawn), the composite z-score came out at 0.575. Same read-out and setting: the value for `C[C@H]1C2[C@H](Cc3ccccc3)NC(=O)[C@]23C(=O)N[C@@H](Cc2ccccc2)C(=O)N2CCC[C@H]2C(=O)NC/C=C/CC/C=C/C3[C@@H]2O[C@]12C` (stereo partly drawn) was 0.196; that for `C=C(C(=O)CC[C@@H](OC(=O)c1ccccc1-c1ccccc1C(=O)O)c1cccc(OCCO)c1)C(C)C` was 0.256; that for `C=C(CCCC)C(=O)CC[C@H](OC(=O)c1ccccc1-c1ccccc1C(=O)O)c1cccc(OCCO)c1` was -0.413. `C=C(CCCC)/C(=C/C[C@@H](OC(C)=O)c1cccc(OCCO)c1)c1cc(C(=O)OC)ccc1OC` returned a composite z-score of 0.57. For the compound `CCCCCN1CC=CC23O[C@@H]4/C=C\CCCOC(=O)C4[C@H]2C(=O)N(CCO)[C@@H]3C1=O` (stereo partly drawn), the composite z-score is 2.49. Same read-out and setting: in the case of `O=C1NC(=O)C2C1C=CC(C(O)C1CCCCC1)N2Nc1ccccn1` (stereo not drawn) it was 0.279; in that of `COC(=O)C1(CC(C)C)C=C2C(=C(C)C(=O)C2C)CN1` (stereo not drawn), 2.95.

In the case of `Cc1ccc(N2C(=O)c3ccccc3[C@@H](C(=O)NCCN3CCOCC3)[C@@H]2c2ccc(CO)cc2)nc1`, the composite z-score was -0.227.

For the compound `COCCOC(=O)N1C(=O)[C@@]2(c3cc(C#CCNC(N)=O)ccc31)[C@H](c1ccc(O)cc1)N1[C@H](c3ccccc3)[C@H](c3ccccc3)OC(=O)[C@H]1[C@@H]2C(=O)N1CCc2cc(OC)c(OC)cc2C1`, the composite z-score is 1.24. The compound `O=C(NC1CC1)[C@@H]1c2ccccc2C(=O)N(C2CCCCC2)[C@H]1c1ccc(CO)cc1` returned a composite z-score of 1.86.

Compound `COc1ccc([Si](C)(C)[C@@H]2[C@@H](CC(=O)N(CCO)Cc3ccccc3)O[C@]3(C(=O)N(Cc4cccc(I)c4)c4ccccc43)[C@H]2C)cc1` registered a composite z-score of 0.853.
